Test [1] is described as follows: qHTS RealTime-Glo MT Cell Viability Assay in HepG2 cells - 24 hour (AID 1224867). Note: nearly all actives have a fitted effect of over 50% in size. In a few lines:
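HepG2 suspension premixed with RealTime-Glo reagents is plated at 600 cells per well and left 5 h at 37 C/5% CO2. Compounds in DMSO then go in, and bioluminescence reflecting viable cell number is recorded over 40 h.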

Test [2] can be described thus: qHTS RealTime-Glo MT Cell Viability Assay in HEK293 cells - 32 hour (AID 1224868). Note: top concentration of the series differs between compounds; nearly all actives have a fitted effect of over 50% in size. An outline of the steps: (§1)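 Reads taken at 0, 8, 16, 24, 32 and 40 h from the same wells. HEK293 cells (600/well) carried RealTime-Glo reagents from seeding, with compound added after a 5 h settle at 37 C.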
Test [3] in a line: A CellTox Green Cytotoxicity Assay to monitor cytotoxicity in HEK293 cells - 0 hour (AID 1224869). Note: nearly all actives have a fitted effect of over 50% in size. An outline of the steps: (§2)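 HEK293 cells premixed with CellTox Green dye were seeded at 600 cells/well and left 5 h at 37 C/5% CO2 before pin transfer of 23 nL compound in DMSO. Fluorescence from dye bound to dead-cell DNA was read during 40 h treatment.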
The nature of test [4]: qHTS RealTime-Glo MT Cell Viability Assay in HepG2 cells - 40 hour (AID 1224870). Note: nearly all actives have a fitted effect of over 50% in size. An outline of the steps: (§3)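 Real-time viability: cells seeded at 600 per well together with NanoLuc and cell-permeant prosubstrate, compounds added after 5 h incubation. Luminescence tracked at 0, 8, 16, 24, 32 and 40 h of exposure.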
Test [5] is described as follows: A CellTox Green Cytotoxicity Assay to monitor cytotoxicity in HEK293 cells - 40 hour (AID 1224871). Note: nearly all actives have a fitted effect of over 45% in size. Note: potency is the fitted concentration of half-maximal effect. An outline of the steps:
as §2

The nature of test [6]: qHTS RealTime-Glo MT Cell Viability Assay in HEK293 cells - 16 hour (AID 1224872). An outline of the steps: as §1
Test [7] in a line: qHTS RealTime-Glo MT Cell Viability Assay in HepG2 cells - 8 hour (AID 1224873). Note: nearly all actives have a fitted effect of over 55% in size. An outline of the steps:
as §3

Test [8] is described as follows: qHTS RealTime-Glo MT Cell Viability Assay in HEK293 cells - 40 hour (AID 1224874). Note: nearly all actives have a fitted effect of over 50% in size. As to conditions: RealTime-Glo luminescence; max response: stronger effect = lower value. In a few lines: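 HEK293 cells mixed with RealTime-Glo reagents (NanoLuc plus cell-permeant prosubstrate) at 600 cells/well, preincubated 5 h at 37 C/5% CO2, then given 23 nL compound in DMSO. Nonlytic luminescence from viable cells was read at 0, 8, 16, 24, 32 and 40 h.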

Test [9] in a line: A CellTox Green Cytotoxicity Assay to monitor cytotoxicity in HEK293 cells - 24 hour (AID 1224875). Note: series mostly up to about 77 µM; nearly all actives have a fitted effect of over 45% in size. In a few lines:
as §2

Where “and” joins values, the source holds several entries; their conditions need not be identical. Equal values may be shown once. Records with an inconclusive call do not appear. Some compounds were tested as several samples or in several runs, with calls that do not always agree. Calls of active or inactive are those of the source. Calls come from the whole dose curve; as a rule, active = well fitted curve in the direction sought with a large enough effect in the repeat runs; inconclusive = weak or mixed curves; inactive = no such curve, though single readings can be large; an effect the other way counts as inactive or inconclusive.
% is set by controls: 0 for no effect and ±100 for the full control effect.

On to `CCCCCC/C(C=O)=C\c1ccccc1`, for which the molecule was classed as inactive in test [1], in test [3], in test [4] and in test [7]. Besides, the Potency entry in test [2], in test [6] and in test [9] was “inactive” each time. Besides, in test [5], the Potency was 44.1 µM (active) and inactive. The max response in [8] was -10.1% (inactive) and 0.846% (inactive).

On to `O=C(O)c1cc(=O)c2c(OCC(O)COc3cccc4oc(C(=O)O)cc(=O)c34)cccc2o1`, for which the call in [1], in test [3], in test [4] and in [7] was inactive. In addition, the Potency result in [2], in test [5], in test [6] and in test [9] was “inactive” each time. Further, in test [8], the max response was 0.302% (inactive) and 1.24% (inactive).

`CC1=CCC2CC1C2(C)C` (stereo unspecified): the molecule was classed as inactive in [1], in test [3], in test [4] and in test [7]. For the same molecule, the Potency entry in [2], in test [5], in test [6] and in test [9] was “inactive” in each case. The max response in test [8] is -11.4% (inactive) and 10.5% (inactive).

In the case of `CCCCCCCC(=O)OC`, the molecule was called inactive in test [1], in test [3], in [4] and in [7]. Besides, the Potency entry in test [2], in [5], in test [6] and in [9] was “inactive” each time. Further, the max response in test [8] was -1.2% (inactive) and 5.05% (inactive).

In the case of `OCc1cccnc1`, the call in test [1], in test [3], in test [4] and in [7] was inactive. Also, the Potency entry in test [2], in test [5], in test [6] and in [9] was “inactive” each time. The max response in [8] is -2.21% (inactive) and -1.61% (inactive).

On to `C=CCOC(=O)c1ccccc1C(=O)OCC=C`, for which the outcome in [1], in test [3], in [4] and in test [7] was inactive. Also, the Potency result in test [2], in test [5], in test [6] and in test [9] was “inactive” in each case. Moreover, the max response in [8] was 6.21% (inactive) and 2.3% (inactive).

With `CC(=O)Nc1cccc(O)c1`, the result in test [1], in test [3], in test [4] and in test [7] was inactive. The Potency entry in test [2], in test [5], in test [6] and in test [9] was “inactive” in each case. The max response in test [8] is -14.2% (inactive) and 4.42% (inactive).

Consider `COc1ccc2cc([C@H](C)C(=O)O)ccc2c1`, for which the outcome in [1], in test [3], in test [4] and in test [7] was inactive. The Potency result in test [2], in [5], in test [6] and in test [9] was “inactive” in each case. The max response in test [8] was 5.06% (inactive) and -0.971% (inactive).

As for `CCCCC(CC)COC(=O)CCCCC(=O)OCC(CC)CCCC` (stereo unspecified), the molecule was called inactive in [1], in [3], in [4] and in test [7]. For the same molecule, the Potency result in test [2], in test [5], in test [6] and in [9] was “inactive” in each case. Further, the max response in [8] is -6.84% (inactive) and 6.57% (inactive).

`COc1ccc(Cl)cc1C(=O)NCCc1ccc(S(=O)(=O)NC(=O)NC2CCCCC2)cc1`: the molecule was called inactive in test [1], in test [3], in test [4] and in test [7]. Moreover, the Potency entry in [2], in [5], in test [6] and in [9] was “inactive” in each case. The max response in test [8] was -19.9% (inactive) and -25.1% (inactive).

Regarding `O=c1[nH]c(=O)n([C@H]2CCCO2)cc1F`, the call in test [1], in [3], in test [4] and in test [7] was inactive. In addition, the Potency result in [2], in [5], in [6] and in test [9] was “inactive” in each case. For the same molecule, the max response in test [8] is -9.43% (inactive) and 1.8% (inactive).

In the case of `Oc1cccc2ccccc12`, the molecule was called inactive in test [1], in [3], in [4] and in test [7]. Moreover, the Potency result in [2], in [5], in test [6] and in [9] was “inactive” in each case. In addition, the max response in test [8] was -13.2% (inactive) and -5.72% (inactive).

Take `c1ccc2scnc2c1`: the molecule was classed as inactive in [1], in [3], in test [4] and in test [7]. The Potency result in test [2], in test [5], in test [6] and in test [9] was “inactive” throughout. The max response in [8] is 13.8% (inactive) and 1.41% (inactive).

In the case of `CCCCCOC(C)=O`, the outcome in test [1], in test [3], in test [4] and in [7] was inactive. Also, the Potency result in [2], in test [5], in test [6] and in [9] was “inactive” each time. For the same molecule, in test [8], the max response is -23.8% (inactive) and 1.43% (inactive).

As to `CC(=O)CC(=O)Nc1ccccc1`, the outcome in test [1], in test [3], in test [4] and in test [7] was inactive. Moreover, the Potency result in [2], in test [5], in test [6] and in test [9] was “inactive” in each case. Further, the max response in test [8] was -1.61% (inactive) and 1.86% (inactive).

For the molecule `CCCCCCCCCCCCCCO`, the molecule was called inactive in test [1], in test [3], in test [4] and in [7]. Besides, the Potency result in [2], in test [5], in [6] and in [9] was “inactive” throughout. Also, the max response in [8] was -1.67% (inactive) and 1.72% (inactive).

With `O=C=NCCCCCCN=C=O`, the outcome in test [1], in test [3], in test [4] and in test [7] was inactive. In addition, the Potency entry in test [2], in test [5], in [6] and in test [9] was “inactive” throughout. In addition, the max response in test [8] is 4.38% (inactive).

On to `CCCCCCOCCO`, for which the outcome in [1], in test [3], in [4] and in [7] was inactive. The Potency entry in test [2], in [5], in test [6] and in test [9] was “inactive” each time. In addition, the max response in [8] was -2.7% (inactive) and 0.672% (inactive).

Consider `CC(=O)OCC(=O)[C@@]12N=C(C)O[C@@H]1C[C@H]1[C@@H]3CCC4=CC(=O)C=C[C@]4(C)[C@H]3[C@@H](O)C[C@@]12C`, for which the call in [1], in test [3], in [4] and in test [7] was inactive. Also, the Potency entry in [2], in test [5], in test [6] and in test [9] was “inactive” in each case. Moreover, the max response in test [8] is -2.48% (inactive) and 0.51% (inactive).
